Experimental data reported in PubChem BioAssay AID1159580 (chemical genetic matrix, 2015).
“And” between values parts separate entries of the source, which are not always exact repeats. Equal entries are not always repeated. About 2,000 (36%) of roughly 5,500 compounds were called active. Roughly 18% stayed inconclusive and do not appear here. Cut-off read from the data, not from the text of the source: active = normalized growth mostly below about 0.91 (no sharp cut-off); inconclusive = no clear call, values can overlap the other calls; inactive = mostly above about 0.92. This is one part of the list.

Assay: chemical genetic growth profiling, strain panel (AID 1159580);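 note: tested at 20 µM; growth read once vehicle control cultures reached saturation at 30 °C; 1 = growth at the plate median or of vehicle wells; lower values mean less growth of the strain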
Settings: S. cerevisiae deletion strains, growth OD

Measured: normalized growth

CC(=O)N[C@@H](CCC(=O)O)C(=O)O
inactive: locus YAL021C, strain ccr4, stronger effect = lower value 1.03 | locus YAL026C, strain drs2, stronger effect = lower value 1.03 | locus YAL030W, strain snc1, stronger effect = lower value 1.01 | locus YBL061C, strain skt5, stronger effect = lower value 1.03 | locus YBR009C, strain hhf1, stronger effect = lower value 0.994 | locus YBR021W, strain FUR4, stronger effect = lower value 1.01 | locus YBR023C, strain chs3, stronger effect = lower value 1.03 | locus YBR171W, strain sec66, stronger effect = lower value 1.03 | locus YBR229C, strain ROT2, stronger effect = lower value 1 | locus YBR231C, strain swc5, stronger effect = lower value 1.02 | locus YBR279W, strain paf1, stronger effect = lower value 1.02 | locus YCL011C, strain gbp2, stronger effect = lower value 1.02 | locus YCL016C, strain dcc1, stronger effect = lower value 1.03 | locus YCL029C, strain bik1, stronger effect = lower value 1.02 | locus YCL069W, strain vba3, stronger effect = lower value 1.02 | locus YCR088W, strain abp1, stronger effect = lower value 1.02 | locus YDL005C, strain med2, stronger effect = lower value 1.02 | locus YDL035C, strain GPR1, stronger effect = lower value 1.01 | locus YDL040C, strain nat1, stronger effect = lower value 1.01 | locus YDL074C, strain BRE1, stronger effect = lower value 1.02 | locus YDL101C, strain DUN1, stronger effect = lower value 1.01 | locus YDL134C, strain PPH21, stronger effect = lower value 1.01 | locus YDL185W, strain tfp1, stronger effect = lower value 1 | locus YDL192W, strain arf1, stronger effect = lower value 1.01 | locus YDR001C, strain nth1, stronger effect = lower value 1.02 | locus YDR069C, strain doa4, stronger effect = lower value 1.03 | locus YDR101C, strain arx1, stronger effect = lower value 1.02 | locus YDR137W, strain rgp1, stronger effect = lower value 1.04 | locus YDR150W, strain NUM1, stronger effect = lower value 0.99 | locus YDR159W, strain sac3, stronger effect = lower value 1.01 | locus YDR162C, strain NBP2, stronger effect = lower value 1.01 | locus YDR195W, strain ref2 1.02 | locus YDR297W, strain sur2, stronger effect = lower value 1.02 | locus YDR318W, strain mcm21, stronger effect = lower value 1.03 | locus YDR334W, strain swr1, stronger effect = lower value 1.02 | locus YDR335W, strain msn5, stronger effect = lower value 1.02 | locus YDR388W, stronger effect = lower value 1.01 | locus YDR392W, strain spt3, stronger effect = lower value 1.05 | locus YDR502C, strain sam2, stronger effect = lower value 1.01 | locus YEL003W, strain gim4, stronger effect = lower value 1.01 | locus YEL037C, strain rad23, stronger effect = lower value 1.02 | locus YEL061C, strain CIN8 (second series), stronger effect = lower value 1.02 | locus YEL061C, strain CIN8, stronger effect = lower value 1.01 | locus YER015W, strain faa2, stronger effect = lower value 1.02 | locus YER016W, strain bim1, stronger effect = lower value 1.03 | locus YER110C, stronger effect = lower value 1.01 | locus YER111C, strain swi4, stronger effect = lower value 1.02 | locus YER155C, strain BEM2 (second series), stronger effect = lower value 1.01 | locus YER155C, strain BEM2, stronger effect = lower value 1.01 | locus YER167W, strain BCK2, stronger effect = lower value 1.01 | locus YFR010W, strain ubp6, stronger effect = lower value 1.01 | locus YGL078C, strain dbp3, stronger effect = lower value 0.996 | locus YGL086W, strain mad1, stronger effect = lower value 0.986 | locus YGL167C, strain pmr1, stronger effect = lower value 1.02 | locus YGL173C, strain kem1, stronger effect = lower value 1.01 | locus YGL227W, strain vid30, stronger effect = lower value 1.02 | locus YGL240W, strain doc1, stronger effect = lower value 1.01 | locus YGL248W, strain PDE1, stronger effect = lower value 1 | locus YGL253W, strain hxk2, stronger effect = lower value 1.04 | locus YGR078C, strain PAC10, stronger effect = lower value 0.999 | locus YGR135W, strain pre9, stronger effect = lower value 1.01 | locus YGR252W, strain gcn5, stronger effect = lower value 0.974 | locus YHR013C, strain ard1, stronger effect = lower value 1.06 | locus YHR027C, strain rpn1, stronger effect = lower value 1.02 | locus YHR030C, strain SLT2, stronger effect = lower value 1 and 0.981 | locus YHR079C, strain IRE1 (second series), stronger effect = lower value 1.02 | locus YHR079C, strain IRE1, stronger effect = lower value 0.981 | locus YHR094C, strain hxt1, stronger effect = lower value 1.01 | locus YHR129C, strain ARP1, stronger effect = lower value 1 | locus YHR142W, strain chs7, stronger effect = lower value 1.05 | locus YHR200W, strain rpn10, stronger effect = lower value 1 | locus YIL066C, strain RNR3, stronger effect = lower value 1.01 | locus YIL073C, strain SPO22, stronger effect = lower value 1.06 | locus YIL125W, strain kgd1, stronger effect = lower value 1 | locus YIR030C, strain dcg1, stronger effect = lower value 1.01 | locus YJL092W, strain hpr5, stronger effect = lower value 1.02 | locus YJL095W, strain BCK1 (second series), stronger effect = lower value 1.03 | locus YJL095W, strain BCK1, stronger effect = lower value 1.01 and 0.983 | locus YJL115W, strain asf1, stronger effect = lower value 1.01 | locus YJL129C, strain trk1, stronger effect = lower value 1.04 | locus YJL134W, strain LCB3, stronger effect = lower value 1.01 | locus YJL154C, strain vps35, stronger effect = lower value 1.02 | locus YJL164C, strain tpk1, stronger effect = lower value 1.01 | locus YJL166W, strain qcr8, stronger effect = lower value 1 | locus YJL168C, strain set2, stronger effect = lower value 1.01 | locus YJL187C, strain SWE1 (second series), stronger effect = lower value 1.01 | locus YJL187C, strain SWE1, stronger effect = lower value 1.03 | locus YJR043C, strain POL32, stronger effect = lower value 0.999 | locus YJR066W, strain TOR1, stronger effect = lower value 0.909
